From PubChem BioAssay (NCI)
The panel holds about 83,000 compounds, 20% with a hit somewhere; the sample as a whole holds those more often.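 Compound tested at a single concentration for 48 hours in 96-well plates; a percent growth value below 10 was scored as active.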 Calls of active or inactive are those of the source.

Tested on: MALME-3M melanoma
Assay: NCI-60 one-dose screen, 48 h (100 = growth as untreated, 0 = no growth, -100 = all killed)
Conditions: 10 µM unless noted

SMILES	growth
Nc1c(C(=O)c2ccccc2)sc2nc(-c3cccs3)ccc12	72.5% (inactive)
COc1ccc2c(CCCCC(c3ccccc3)c3ccccc3)c3[n+](cc2c1OC)CCc1cc2c(cc1-3)OCO2	-80.9% (active)
CC(C)(C)C(=O)OCOP(=O)(OCOC(=O)C(C)(C)C)C1CCCN(OC(=O)c2ccccc2)C1=O (configuration not stated)	29.4% (inactive)
O=C(Cc1ccccc1)Nc1nnc(NC2CCN(c3nnc(NC(=O)Cc4ccccc4)s3)CC2)s1	82.8% (inactive)
CCCCCCC1(/C=N/NC(N)=O)NC(=O)NC1=O (configuration not stated)	103% (inactive)
CC(N)C(Cc1ccc(Cl)cc1)c1ccc(Cl)cc1 (configuration not stated)	80.3% (inactive)
CC(C)[C@@H](C)/C=C/[C@@H](C)[C@H]1CCC2=C3C=CC4=CC(=O)CC[C@]4(C)[C@H]3CC[C@@]21C	110% (inactive)
CCOC(=O)C1=C(C)N=C2Sc3cc(OC(F)(F)F)ccc3N2[C@H]1c1ccccn1	59.1% (inactive)
COC(=O)[C@]12CC[C@@H](C)[C@H](C)[C@@H]1C1=CC[C@@H]3[C@@]4(C)C(c5cnco5)=C[C@@](C)(CO)C4=CC[C@@]3(C)[C@]1(C)CC2	87.6% (inactive)
C=C1C(=O)O[C@H]2[C@H]1CC/C(Cn1cc(-c3cc(C)c(C)cc3C)nn1)=C\CC[C@@]1(C)O[C@@H]21	-79.8% (active)
C=C1C(=O)O[C@H]2[C@H]1CC/C(CNC(=O)c1cc3cc(OC)ccc3[nH]1)=C\CC[C@@]1(C)O[C@@H]21	-61.6% (active)
C=CCC(=O)N[C@H](/C=C/C(=O)O)Cc1ccc(-c2cc(Cl)cc(Cl)c2)cc1	99.9% (inactive)
